FBPA coupling cs: counter-screen for Giardia aldolase inhibitors: coupling enzyme system. coupling enzyme system counterscreen, AmpLite Red fluorescence. activity change, negative = inhibition, % at 58.2 µM, hits read low. 290,000 compounds, 0.67% hits; in the data active = activity change below about -30%
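Counterscreen of the coupled detection system alone, without aldolase: glyceraldehyde-3-phosphate coupling enzymes plus AmpLite Red readout. Compounds at 57.5 uM final, 10 min RT preincubation, 20 min RT reaction, fluorescence 525/598 nm.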
TrxR1 inh: rat TrxR1 inhibition. O89049. 390,000 compounds, 1% hits. AID 588453. Potency, µM (top dose mostly 114 µM), actives largely listed as inhibitors. recombinant rTrxR1, NADPH fluorescence consumption, selenite substrate; note: nearly all actives have a fitted effect of over 65% in size
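Rat TrxR1 (90 nM in the dispensed reagent) was pre-reduced with 400 uM NADPH for 5 min at room temperature, then incubated with compound for 15 min. After 400 uM selenite was added, NADPH fluorescence (Ex 340/Em 450 nm) was followed for 8 min.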
RORgamma inh: blocks mouse ROR gamma transcriptional activity | P51450 | Drosophila S2 Gal4-RORgamma UAS-luciferase reporter, 20 h | Potency, µM (series often up to 53.6 µM), hits mostly inhibitors | 310,000 compounds, 5.4% hits; note: nearly all actives have a fitted effect of over 60% in size
Target sequence (P51450 whole entry, looked up, the tested form may be a part): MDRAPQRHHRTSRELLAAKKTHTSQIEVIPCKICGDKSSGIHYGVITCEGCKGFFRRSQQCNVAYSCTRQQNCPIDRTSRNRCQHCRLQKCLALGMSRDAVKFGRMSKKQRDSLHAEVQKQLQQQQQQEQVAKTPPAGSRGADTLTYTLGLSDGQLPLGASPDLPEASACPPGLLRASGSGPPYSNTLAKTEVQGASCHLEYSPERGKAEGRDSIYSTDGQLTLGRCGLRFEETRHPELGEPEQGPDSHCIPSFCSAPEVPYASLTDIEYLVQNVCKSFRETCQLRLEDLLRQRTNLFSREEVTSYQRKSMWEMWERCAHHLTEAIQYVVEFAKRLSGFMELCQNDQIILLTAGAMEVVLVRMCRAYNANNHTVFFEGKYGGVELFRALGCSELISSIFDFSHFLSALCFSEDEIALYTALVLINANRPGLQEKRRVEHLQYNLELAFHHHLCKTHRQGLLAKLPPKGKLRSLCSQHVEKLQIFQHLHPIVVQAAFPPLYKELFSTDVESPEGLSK
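Drosophila S2 cells stably expressing Gal4-DBD/mouse RORγ fusion under metallothionein promoter plus UAS-luciferase; compound 1 h, then 700 uM CuSO4 induction for 20 h at ambient temperature; inhibition read as reduced luminescence.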
TrxR1 substrate: rat thioredoxin reductase 1 substrate activity; purified TrxR1 substrate turnover, NADPH consumption readout; Potency, µM (series often up to 114 µM); 390,000 compounds, 0.01% hits; note: nearly all actives have a fitted effect of over 50% in size
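Rat TrxR1, dispensed at 90 nM, was prereduced with 400 uM NADPH (final) for 5 min at ~22 deg C, then incubated with compound 15 min before 400 uM selenite. A first-read NADPH fluorescence drop versus no-compound background flagged substrates.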
GALK inhibitor: inhibitors of human galactokinase. Purified GALK, Kinase-Glo residual ATP luminescence. 270,000 compounds, 0.007% hits. P51570. Potency, µM (titrated, usually from 57.5 µM), usual class: inhibitors
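5 nM enzyme, 35 uM ATP, 100 uM galactose, 20 mM HEPES pH8.0, 5 mM MgCl2; 1 h RT; residual ATP by Kinase-Glo Plus luminescence, qHTS format.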
VP16 counter: inhibits Gal4-VP16 luciferase reporter, ROR gamma counter-screen; Drosophila S2 Gal4-VP16 UAS-luciferase, luminescence, 20 h; Potency, µM (doses to about 53.6 µM), most hits filed as inhibitors; 310,000 compounds, 3.5% hits;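 note: Gal4-VP16 expression switched on by copper sulfate through the metallothionein promoter; nearly all actives have a fitted effect of over 50% in size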
Large screens that a line does not name were inactive. In the library only some 5.9% were active in any assay of this set; here they are far more common. Unless noted, calls come from the whole dose curve; as a rule, active = well fitted curve in the direction sought with a large enough effect; inconclusive = small, poorly fitted or top-dose-only effect, or another doubt; inactive = no such curve, though single readings can be large; an effect the other way counts as inactive or inconclusive.

NC(=O)COC(=O)c1cccc(S(=O)(=O)N2CCCc3ccccc32)c1	none
O=C(N/C(=C/c1cccnc1)C(=O)N1CCCCCC1)c1cccc(Br)c1	RORgamma inh 10µM, VP16 counter inconclusive (no result: FBPA coupling cs)
Cc1ccccc1-c1nc2c3ccccc3nc(=S)n2[nH]1	RORgamma inh 0.28µM, VP16 counter 1µM
O=C(c1cccc(F)c1)N(Cc1nc2ccccc2c(=O)[nH]1)C1CCCC1	RORgamma inh 6.3µM, VP16 counter inconclusive
COC(=O)CCC(=O)Nc1cccc([N+](=O)[O-])c1	none
O=C(O)c1cccc(NC(=S)N/N=C/c2ccccc2OCc2cccc(Br)c2)c1	RORgamma inh 11µM
Cc1cccc(NC(=O)c2nc[nH]c2C(=O)Nc2ccccc2[N+](=O)[O-])c1	RORgamma inh 4.5µM, VP16 counter 5.6µM
CC1CCN(S(=O)(=O)c2ccc3c4c2CC(=O)N4CC(C)S3)CC1 (stereo not drawn)	FBPA coupling cs -33
CC(C)Cc1nnc(NC(=O)c2cc(-c3ccccc3)nc3ccccc23)s1	RORgamma inh 4.5µM, VP16 counter inconclusive (no result: FBPA coupling cs)
CCCCn1c(SCC(=O)NCc2ccco2)nc2ccc(N3CCOCC3)cc2c1=O	FBPA coupling cs -40, TrxR1 inh inconclusive, RORgamma inh 6.3µM, VP16 counter 18µM
CCn1nc(NC(=O)c2ccccn2)c2cc3cccc(C)c3nc21	RORgamma inh 3.2µM, VP16 counter 4µM
Cc1ncc(CN=Cc2ccc(Cl)cc2)c(N)n1	none
O=C(NC(=S)NCCO)c1sc2ccccc2c1Cl	RORgamma inh 11µM
O=C1[C@H](Cc2ccccc2)NCCCC[C@@H](c2ccc(Cl)cc2)N1Cc1ccc(Cl)cc1	TrxR1 inh inconclusive (no result: FBPA coupling cs, RORgamma inh, GALK inhibitor, VP16 counter)
CCS(=O)(=O)N1CCc2cc(C(=O)Nc3cccc(Cl)c3C)ccc21	none (no result: FBPA coupling cs, RORgamma inh, GALK inhibitor, VP16 counter)
CCN1CCCC1CN=Cc1c(O)n(-c2ccccc2)c(=O)c2ccccc12 (stereo not drawn)	none
COc1cc(NS(=O)(=O)c2ccc(NC(=S)NC(=O)c3ccc(F)cc3)cc2)nc(OC)n1	TrxR1 inh inconclusive
Cc1ccc(-n2c(C)cc(C(=O)CSc3nncs3)c2C)cc1	FBPA coupling cs -33
Cc1ccc(-n2c(C)nnc2SCC(=O)NC2CCCC2)cc1	none (no result: RORgamma inh, VP16 counter)
COc1ccc(NC(=O)N(CCC(C)C)C(C)c2cccs2)c(OC)c1 (stereo not drawn)	none (no result: FBPA coupling cs, RORgamma inh, GALK inhibitor, VP16 counter)
CCCCSCCCNC(=O)Nc1ccc(CC)cc1	none
COC(=O)c1cc(OC)c(OC)cc1NC(=O)CSCc1c(C)noc1C	none (no result: FBPA coupling cs, RORgamma inh, GALK inhibitor, VP16 counter)
CCOC(=S)SCC(=O)Nc1nc(C)c(C)s1	RORgamma inh 13µM, VP16 counter inconclusive
Cc1ccc(NC(=S)NNC(=O)Nc2ccccc2)cc1	RORgamma inh inconclusive
O=C(c1ccc(S(=O)(=O)Cc2cc(F)ccc2F)c([N+](=O)[O-])c1)N1CCCC1	TrxR1 inh 10µM, VP16 counter inconclusive
Cc1cc(NC(=O)CN2CCOCC2)n(-c2nc3ccccc3s2)n1	RORgamma inh 3.5µM
N#C/C(=C\c1ccc(N2CCCCC2)o1)C(N)=O	none
CC1(C)CC2(CC(c3ccccc3)c3ccc(O)cc3O2)NC(=S)N1 (stereo not drawn)	RORgamma inh 11µM
O=C(N/N=C/c1ccc(Br)s1)c1cccc([N+](=O)[O-])c1	RORgamma inh 0.45µM, VP16 counter 1µM
COc1ccc(NC(=S)Nc2cc(C)ccn2)c(OC)c1	TrxR1 inh inconclusive, RORgamma inh 6.3µM, VP16 counter 3.2µM
Cc1nc(-c2cccnc2)sc1C(=O)Nc1ccc(Cl)cc1	RORgamma inh inconclusive
COc1ccc(/C=C/c2nc3ccccc3c(=O)o2)cc1	RORgamma inh 4.47µM, VP16 counter 7.94µM
Cc1cccnc1NC1(C(F)(F)F)N=C(c2ccccc2)NC1=O (stereo not drawn)	none
CC1CCN(C(=O)Cn2c(=O)oc3cc(S(=O)(=O)N4CCCCC4)ccc32)CC1	none (no result: FBPA coupling cs)
CCCCC(=O)N(CCC)CCC	none
Cc1ccc(C2(CCN)CCOC(C(C)C)C2)cc1 (stereo not drawn)	none
Cc1cccc(C)c1NC(=O)N1C(C(=O)O)CSC1C(=O)O (stereo not drawn)	none
O=C(NC(=S)N1CCCC1)c1ccccc1	RORgamma inh 3.98µM, VP16 counter 7.08µM (no result: FBPA coupling cs)
CCN(CC(=O)Nc1ccc(OC)cc1)C(=O)c1cc(S(=O)(=O)N2CCOCC2)ccc1N1CCCC1	none (no result: FBPA coupling cs, RORgamma inh, GALK inhibitor, VP16 counter)
CCN1CCc2c(sc(NC(=O)c3cc4ccccc4cc3OC)c2C(N)=O)C1	RORgamma inh 4.5µM, VP16 counter 5.6µM (no result: FBPA coupling cs)
O=C(O)CCc1nn2c3ccccc3n(CC(=O)c3ccccc3)c2nc1=O	none
O=C(N/N=C/c1cccs1)c1ccc(NC(=O)c2ccccc2Cl)cc1	RORgamma inh 10µM, VP16 counter inconclusive
Cc1nnc(Sc2cc(NCCCO)c([N+](=O)[O-])c3nonc23)s1	FBPA coupling cs -36.5, TrxR1 inh inconclusive, RORgamma inh 3.55µM, VP16 counter 6.31µM
COCCNC(=O)CC(=O)N/N=C/c1ccc(C(=O)OC)cc1	none
CC(=O)c1ccc(NC(=O)CC2S/C(=N/N=C3CCCCCC3)NC2=O)cc1 (stereo not drawn)	none (no result: RORgamma inh, VP16 counter)
CC(OC(=O)CN1C(=O)c2ccccc2C1=O)C(=O)NC1(C#N)CCCCC1 (stereo not drawn)	none (no result: FBPA coupling cs, RORgamma inh, GALK inhibitor, VP16 counter)
Cc1ccsc1/C=C1\Oc2cc(OCC(=O)c3ccccc3)ccc2C1=O	RORgamma inh 15.8µM, VP16 counter inconclusive (no result: GALK inhibitor)
CCC1(CC)Cc2ccccc2-c2nc(NN)[nH]c(=O)c21	RORgamma inh 10µM, VP16 counter 15.8µM
CCC1(C)Cc2ccccc2-c2nc(NCCO)[nH]c(=O)c21 (stereo not drawn)	none
O=C(NC(=S)N1CCN(Cc2ccccc2)CC1)c1cccnc1	RORgamma inh 0.891µM, VP16 counter 2.51µM
CC(=O)Oc1ccc(-c2csc(Nc3cccc(C)n3)n2)cc1	RORgamma inh 3.16µM, VP16 counter 10µM
Cc1cccc2sc(NNC(=O)C3COc4ccccc4O3)nc12 (stereo not drawn)	RORgamma inh 6.3µM, VP16 counter 11µM (no result: GALK inhibitor)
CCN(CC(=O)Nc1cc(S(=O)(=O)N2CCOCC2)ccc1Cl)Cc1ccccc1	none (no result: FBPA coupling cs, RORgamma inh, GALK inhibitor, VP16 counter)
Cc1c(NC(=O)c2ccc(NS(=O)(=O)c3cccc([N+](=O)[O-])c3)cc2)c(=O)n(-c2ccccc2)n1C	none (no result: FBPA coupling cs, RORgamma inh, GALK inhibitor, VP16 counter)
O=C(NC(=S)N1CCCCCC1)c1ccccc1	RORgamma inh 1.41µM, VP16 counter 1.78µM (no result: FBPA coupling cs)
CCn1cc(CN2CCCC(CO)(Cc3ccc(F)cc3)C2)c2ccccc21 (stereo not drawn)	none
C1=C(c2ccccc2)CCN(c2nc3ccccc3n3cnnc23)C1	TrxR1 inh 4µM, RORgamma inh inconclusive
Clc1ccc(-c2ccn[nH]2)cc1	none
C/C(=N\NC(=O)c1cc(-c2cccc([N+](=O)[O-])c2)n[nH]1)c1ccccc1O	RORgamma inh 3.2µM, VP16 counter 18µM (no result: GALK inhibitor)
COC(=O)c1ccccc1S(=O)(=O)C(C)(C)C	none
Cc1ccc(C)c(N2CCN(C(=S)Nc3ccc4nc(N5CCN(C)CC5)cc(C)c4c3)CC2)c1	RORgamma inh 11.2µM, VP16 counter inconclusive

Source: PubChem BioAssay (National Center for Advancing Translational Sciences (NCATS))
